# Screening data (PubChem)
# Compounds with a hit are over-represented: about 2.7% of the library has one in this group of screens.
# LDHA block: qHTS assay for inhibitors of human lactate dehydrogenase | 480,000 compounds, 0.15% hits | AID 1347041, 2019 | activity change, % (values are at about 110 or 230 µM) | purified LDHA, NADH/diaphorase-resazurin fluorescence; stronger effect = lower value; in the data active = activity change below about -30%; inconclusive = mostly about -25% to -30%;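 also: plate controls were DMSO wells for no effect and wells without enzyme for full effect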
#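 Human LDH5 at 2 nM final in Tris HCl pH 7.4 with 0.06 mM NADH and 0.2 mM pyruvate, reacted 5 minutes at room temperature. Remaining NADH coupled via diaphorase/resazurin; resorufin fluorescence read at 0 and 20 minutes, normalized to enzyme-free and DMSO wells.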
# IDH1 R132H inh: qHTS for Inhibitors of mutant isocitrate dehydrogenase 1 (IDH1): qHTS | Isocitrate dehydrogenase [NADP] cytoplasmic (Homo sapiens), O75874 | IDH1-R132H enzyme, NADPH consumption, diaphorase/resazurin fluorescence | Potency, µM (doses to about 76.6 µM), for the others: at the top dose activity change, negative = inhibition, usual class: inhibitors | 390,000 compounds, 0.093% hits | AID 602179, 2012; also: potency is read from the fitted curve at half-maximal effect; % is scaled to controls: 0 for no effect and ±100 for the full control effect; nearly all actives have a fitted effect of over 65% in size
# Target sequence (O75874 whole entry R132H, stated change not applied): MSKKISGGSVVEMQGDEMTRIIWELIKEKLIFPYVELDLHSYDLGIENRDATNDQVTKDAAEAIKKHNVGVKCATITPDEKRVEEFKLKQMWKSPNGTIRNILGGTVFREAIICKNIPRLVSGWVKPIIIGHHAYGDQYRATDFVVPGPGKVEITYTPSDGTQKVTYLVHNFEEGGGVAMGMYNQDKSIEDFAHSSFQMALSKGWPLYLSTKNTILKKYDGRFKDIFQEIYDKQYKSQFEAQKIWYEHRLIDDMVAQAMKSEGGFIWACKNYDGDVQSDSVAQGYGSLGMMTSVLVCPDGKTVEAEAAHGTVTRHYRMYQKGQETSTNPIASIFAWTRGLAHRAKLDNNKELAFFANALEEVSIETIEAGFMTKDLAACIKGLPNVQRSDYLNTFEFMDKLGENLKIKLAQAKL
#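 IDH1-R132H (0.5 ug/mL) preincubated 30 min with compound, then NADPH (0.016 mM) and alpha-KG (2 mM) added; 80 min at RT, pH 7.5. Remaining NADPH coupled via diaphorase/resazurin to fluorescence (540/590 nm); concentration-response curves normalized to no-enzyme control.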
# Nrf2 block: Nrf2 qHTS screen for inhibitors | A549 ARE-Fluc reporter, luciferase luminescence, 18-24 h | 360,000 compounds, 2.1% hits | AID 504444, 2011 | Potency, µM (titrated, usually from 46 µM), for inactives: top-dose activity change, negative = inhibition, most hits filed as inhibitors; also: potency is read from the fitted curve at half-maximal effect; % is scaled to controls: 0 for no effect and ±100 for the full control effect; nearly all actives have a fitted effect of over 60% in size
#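 Cells were seeded and rested 2 h, then exposed to compounds for 18-24 h. CellTiter-Fluor was read first as a viability measure. BugLite was added 15 min before the final luminescent read of ARE-luciferase activity in A549 cells.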
# Nrf2 ARE act: qHTS of Nrf2 Activators | AREc32 ARE-luciferase reporter (MCF7-derived line), luminescence, 24 h | Potency, µM (top dose mostly 46.1 µM), for the others: at the top dose activation, most hits filed as activators | 410,000 compounds, 0.31% hits; also: potency is read from the fitted curve at half-maximal effect; % of control where 0% means no effect; nearly all actives have a fitted effect of over 65% in size
#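 For detection, Steady-Glo was added and plates sat 30 min at RT; before that, AREc32_Fluc cells grown overnight in OPTI-MEM/5% FBS had been treated with 23 nL compound for 24 hr at 37 deg C.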
# A549 tox: Nrf2 qHTS screen for inhibitors: counterscreen for cytotoxicity; A549 ARE-Fluc cells, CellTiter-Fluor viability, 18-24 h; Potency, µM (titrated, usually from 46 µM), without a hit: at the top dose activity change, negative = cytotoxicity, usual class: inhibitors; 390,000 compounds, 0.16% hits; also: potency is read from the fitted curve at half-maximal effect; % is scaled to controls: 0 for no effect and ±100 for the full control effect
#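 Cytotoxicity counterscreen: CellTiter-Fluor fluorescence was measured in A549 ARE_Fluc cells after 18-24 h of compound exposure in a concentration series. The subsequent BugLite luminescent read reports ARE-luciferase activity.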
# 12-LOX inh: Primary qHTS assay for inhibitors of human arachidonate 12S-lipoxygenase (ALOX12): Round 2; Polyunsaturated fatty acid lipoxygenase ALOX12 (Homo sapiens), P18054; purified 12hLO, xylenol orange hydroperoxide absorbance; Potency, µM (titrated, usually from 108 µM), for the others: top-dose activity change, negative = inhibition, most hits filed as inhibitors; 580,000 compounds, 1.1% hits; also: potency is read from the fitted curve at half-maximal effect; % is scaled to controls: 0 for no effect and ±100 for the full control effect
#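 Purified human 12hLO (150 nM final) in 25 mM Hepes, 0.01% Triton X-100, pH 7.0 was preincubated 15 min at room temperature with compound. Then 40 uM arachidonic acid was added, 30 min. Hydroperoxide was read by Fe-XO absorbance ratio 573/405 nm.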
# Starred values were filed as active, the others as inactive; ? = inconclusive; . = no result shown; [ ] = another dose, or the depositor's remark. Unless noted, calls follow the shape of the dose curve; as a rule, active = well fitted curve in the direction sought with a large enough effect; inconclusive = small, poorly fitted or top-dose-only effect, or another doubt; inactive = no such curve, though single readings can be large; an effect the other way counts as inactive or inconclusive.
SMILES,LDHA block,IDH1 R132H inh,Nrf2 block,Nrf2 ARE act,A549 tox,12-LOX inh
CC(C)(C)c1ccc(C(=O)NC(=S)NCc2ccco2)cc1,-1.8,-6.2%,14.8%,2.6%,16.4%,14.1µM*
COc1ccc(/C=C/C(=O)c2cccs2)cc1O,0.3,.,.,.,.,?
c1ccc(CNCc2ccc(-c3ccccc3)o2)cc1,2.1,.,.,.,.,-50.5%
CCSC1=C(C#N)C(c2cccs2)C(C(=O)OC)=C(C)N1 (stereo not given),-3.3,-2.1%,23.1µM*,2.6%,?,?
COc1ccc(CCN(Cc2cc3cc(C)cc(C)c3nc2Cl)C(=O)C2CC2)cc1,4.5,2.0%,16.4µM*,-0.6%,-21.2%,-15.0%
Cc1ccc(-c2n[nH]c(=S)n2/N=C/C=C/c2ccccc2[N+](=O)[O-])cc1,-8.8,-0.1%,-18.3%,?,-16.1%,-12.7%
O=C1OC(/C=C/c2ccc(Cl)cc2Cl)=NC/1=C\c1cccs1,-4.3,-8.2%,-0.3%,0.8%,1.5%,35.5µM*
Cc1ccc(-n2c(-c3ccccc3)cc(C=Nc3ccc(C)c(C)c3)c2-c2ccccc2)cc1,-1.7,.,.,.,.,20µM*
O=C1N=C(N2CCOCC2)S/C1=C/c1ccc(-c2ccc(F)cc2)o1,8.8,7.0%,1.1%,3.5%,-16.9%,-6.5%
CCOc1ccc(CN(CCOC)Cc2cc(=O)n3cccc(C)c3n2)cc1,-3.8,.,.,.,.,?
O=c1c(C(c2c(O)nc3n(c2=O)CCS3)c2cccc3ccccc23)c(O)nc2n1CCS2,-3.8,6.5%,-13.0%,4.4%,-9.2%,31.6µM*
N#CC(C(=O)C1=Cc2ccccc2OC1)c1nc2ccccc2[nH]1 (stereo not given),2.2,.,.,.,.,-7.7%
S=c1[nH]c2ccc(Cl)cc2[nH]1,-7.6,1.1%,0.2%,4.4%,-12.9%,?
Cc1c(C#N)c2ccccc2n1CCOc1ccccc1F,-3.3,-1.9%,23.1µM*,3.9%,-2.1%,8.3%[57.4 µM]
CSC1=NC(C)(C)C=C(/C=C/c2ccc(Cl)cc2)N1,8.7,3.0%,-1.9%,5.62µM*,-0.9%,?
O=C(N/C=N/OCc1ccc(Cl)cc1Cl)NOCc1c(Cl)cccc1Cl,-3.2,2.1%,25.9µM*,0.3%,-18.8%,?
Cc1ccc(-c2cc(C(=O)N3CC(C)OC(C)C3)c3ccccc3n2)o1 (stereo not given),-0.8,2.9%,?,2.1%,-6.1%,?
O=S(=O)(c1ccc2nc(NC3CCCCC3)ccc2c1)N1CCCC1,26.7,.,.,.,.,11.2µM*
c1cc(CNC[C@H]2Cn3cc(-c4ccc5c(c4)OCCCO5)nc3CO2)ccn1,.,.,.,.,.,44.8%[176 µM]
CN(C)CC1CCCCCN1 (stereo not given),?,.,.,.,.,1.9%
CC(Sc1nc(C(F)(F)F)nc2ccccc12)C(=O)N(C)c1ccccc1 (stereo not given),9.6,.,.,.,.,-8.8%
COC(=O)C1=CC(=O)C=C(OC)[C@@]12Oc1cc(C)cc(OC)c1C2=O,.,.,.,.,.,4.47µM*
Cc1nc(C(C)(C)C)nc2sc(C(=O)N3CCCCC3)c(C)c12,10.9,.,.,.,.,88.1%
Cc1ccsc1CN(C)CC(=O)NC(=O)NCc1ccccc1,-2.2,.,.,.,.,33.6%
CCCCCc1ccc(-c2ccc(CCCCC)cn2)cc1,3.5,.,.,.,.,42.9%
C[C@@H]1C[C@H]2[C@@H]3C[C@H](F)C4=CC(=O)C=C[C@]4(C)[C@@]3(Cl)[C@@H](O)C[C@]2(C)[C@H]1C(=O)COC(=O)C(C)(C)C,-4.2,-1.5%,0.0065µM*,-1.1%,-5.3%,4.7%
